# Records with an inconclusive call do not appear. The source made the active and inactive calls. Calls follow the shape of the dose curve; as a rule, active = well fitted curve in the direction sought with a large enough effect; inconclusive = small, poorly fitted or top-dose-only effect, or another doubt; inactive = no such curve, though single readings can be large or run the other way.
# Assay: qHTS Assay for Lipid Storage Modulators: CytotoxicityAssay against Probe and Analogs
# Conditions: 3T3-L1 adipocytes cytotoxicity, imaging cell count; series mostly up to 20 µM; activity change, negative = cytotoxicity: at the top concentration
# From the text: Storing lipids as a reservoir for energy or the anabolism of elementary metabolites is a common feature of probably all cells and is conserved from bacteria to humans. The universal cellular lipid storage organelle is the so-called lipid storage droplet (LD). Although ubiquitous, LDs share a simple structure composed of a hydrophobic core that harbors the storage lipids, which is shielded by a droplet-specific phospholipid monolayer to which proteins are attached. The current model of LD biogenesis involves an incorporation of the lipid core into the membrane leaflets of the endoplasmic reticulum (ER) followed by a subsequent budding-like maturation of a LD, which ultimately pinches off. Once released, LD volume can increase by localized lipogenesis or fusion of existing droplets. Storage lipids are re-mobilized enzymatically by lipase activity. Lipase regulation in the adipocyte is heavily studied and involves multiple components including catecholamine signaling, the LD-associated proteins Perilipin and comparative gene identification-58 (CGI-58) and at least two lipases named hormone sensitive lipase (HSL) and adipocyte triglyceride lipase (ATGL). LD regulation outside of the adipocyte is poorly understood and only few components are known. However, there is an urgent need to learn more about ectopic fat depots as mislocalized storage of lipids, for example in the liver or muscle, is an eminent health problem associated with insulin resistance or the metabolic syndrome. We developed a laser-scanning cytometer assay to enable 1,536-well screening and combined the results of the small molecules screen with an RNAi database based on lipid storage. In this assay we tested analogs of the probe in a cytotoxicity assay. NIH Molecular Libraries Probe Production Centers Network [MLPCN] NIH Chemical Genomics Center [NCGC] MLPCN Grant: MH085686 Assay Submitter (PI): Mathias Beller, Max-Planck-Institut fur Biophysikalische Chemie
# 3T3-L1 cells were obtained from ATCC (CL-173). Pre-adipocyte medium (PM-1),differentiation medium (DM-2) and after adipocyte medium (AM-1) were purchased from Zen-Bio (# PM-1-L1, DM-2-L1, AM-1-L1). […] of PM-1containing 3,000 cells was dispensed into each well of a 96-well plate (Corning, #3340), and the assay plates were incubated at 37 °C, 95% humidity and 5% CO2 for 3-5 days. The differentiation of pre-adipocyte to adipocyte was induced by removing the pre-adipocyte medium and replacing with […] of differentiation medium. […] of compounds at different concentrations dissolved in differentiation medium were added to the assay plates, along with medium exchange for differentiation to test their effects on adipocyte differentiation. The final DMSO concentration was 0.5%. Triacsin C (Sigma-Aldrich T-4540), an inhibitor of long-chain fatty acyl CoA synthetase that blocks synthesis of triglycerides, was used as a positive control for lipid under-storage. After 3 days, differentiation medium was replaced with 200ul of adipocyte maintenance medium and assay plates were incubated for 4 days. Cells were then fixed using4% of paraformaldehyde in PBS for 30 minutes at room temperature, washed 3 times with PBS buffer. Finally, the cells were stained using […] of PBS containing BODIPY lipid dye 493/530 (1:2000 -, Life Technologies, # D-3922), Hoechst 33342 (1:1000, Life Technologies, #H3570) and CellMask deep red dye (1:10,000 , Life Technologies, #H32721). Images were acquired using InCell 2000 (GE), number of cells, number of lipids, size of lipids and cells were analysis using GE Investigator software.
row,SMILES,"activity change, negative = cytotoxicity"
1,CCOc1ccc(CCNC(=O)c2cc3ccccc3n2Cc2ccccn2)cc1OCC,0.909% (inactive)
2,CCOc1ccc(CCNC(=O)c2cc3ccccc3n2CCN2CCOCC2)cc1OCC,6.45% (inactive)
3,CCOc1ccc(CCNC(=O)c2cc3sccc3n2Cc2ccc(F)cc2F)cc1OCC,10% (inactive)
4,CCOc1ccc(CCNC(=O)c2cc3cccnc3n2Cc2cccc(C)n2)cc1OCC,-0.901% (inactive)
5,CCOc1ccc(CCNC(=O)c2cc3ccccc3n2Cc2cccc(C)n2)cc1OCC,-10.5% (inactive)
6,CCOC(=O)C1CCN(C(=O)C2(NC(=O)Nc3ccccc3Cl)CCCC2)CC1,-14.5% (inactive)
7,CCOc1ccc(CCNC(=O)c2cc3sccc3n2CCN(C)C)cc1OCC,-2.7% (inactive)
8,CCOc1ccc(CCNC(=O)c2cc3ncccc3n2Cc2cccc(C)n2)cc1OCC,-10.5% (inactive)
